Shown are actives, neighbours in structure and some others; about 19% of the full set was active somewhere.
HT1080-NT tox: kills 2HG-producing HT-1080-NT fibrosarcoma cells; Potency, µM (titrated, usually from 46.1 µM), inactives show top-dose activity, negative = less viability, actives largely listed as cytotoxic; AID 686970; HT-1080-NT fibrosarcoma viability, CellTiter-Glo ATP luminescence, 48 h; 360,000 compounds, 1.6% hits;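 note: NT is the 2HG producing partner of a matched IDH1 knockdown line; potency is the fitted concentration of half-maximal effect; 0% = DMSO-treated cells and -100% = media-only wells without cells; nearly all actives have a fitted effect of over 55% in size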
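HT-1080-NT; 750 cells/well; 5% FBS RPMI; 48 h compound, 37 degrees C; CellTiter-Glo luminescence; curve fitting and curve-class assignment.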
DT40 TDP1 no CPT: qHTS for Inhibitors of human tyrosyl-DNA phosphodiesterase 1 (TDP1): qHTS in cells in absence of CPT; AID 686978, 2013; Potency, µM (doses to about 46.2 µM), inactives show at the top dose activity change, negative = growth inhibition, usual class: inhibitors; 420,000 compounds, 15% hits; DT40 Tdp1-/- hTDP1 cells, no CPT, ATP luminescence, 48 h; note: potency is the fitted concentration of half-maximal effect; nearly all actives have a fitted effect of over 55% in size
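Compound effects on proliferation are scored in DT40 Tdp1-/-;hTDP1 cells in the absence of CPT. ATP levels (CellTiter-Glo luminescence) are recorded after a ≥48 hr, 37 °C incubation.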
IL1B secr inh: blocks inflammasome-driven IL-1 beta release | activity change, % at 57.5 µM | AID 743279 | THP-1 LPS/ATP IL-1B secretion, AlphaLISA, 16 h; stronger effect = lower value | 360,000 compounds, 4.7% hits; in the data active = activity change below about -50%; inconclusive = mostly about -30% to -49%
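Secreted IL-1B measured by AlphaLISA bead assay after 16 h compound exposure of THP-1 cells; compounds (final up to 57.5 uM) added 1 h before LPS (250 ng/mL) and ATP (1.25 mM) stimulation; lower signal means less secretion.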
HT1080 IDH1KD tx: kills HT-1080 cells with IDH1 knockdown | HT-1080 IDH1 knockdown viability, ATP luminescence, 48 h | Potency, µM (series often up to 46.1 µM), without a hit: at the top dose activity, negative = toxicity, most hits filed as cytotoxic | 360,000 compounds, 2% hits | AID 686971;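 note: potency is the fitted concentration of half-maximal effect; 0% = DMSO wells and -100% = cell-free medium wells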
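Knockdown cells (IDH1KD HT-1080) received compounds 2 h after plating at 750 cells/well and were kept 48 h at 37 °C in 5% FBS RPMI. A CellTiter-Glo luminescence read gave % activity for curve fitting.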
ELG1 repair inh: blocks ELG1-dependent DNA repair in HEK293T cells; HEK293T ELG1-luciferase reporter, luminescence, 16 h; DNA damage induced by 5-fluorouridine; Potency, µM (highest dose often 46.1 µM), for the others: at the highest dose activity change, negative = inhibition, actives largely listed as inhibitors; AID 504467; 330,000 compounds, 2.3% hits; note: potency is the fitted concentration of half-maximal effect; nearly all actives have a fitted effect of over 55% in size
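Quantitative HTS, concentration-response format. 2,000 cells/well co-treated with 5-fluorouridine and compound, 16 hr in 5% CO2 at 37 °C; ONE-Glo luminescence read after 30 min.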
TDP1 cell CPT: growth inhibition of DT40 Tdp1-/-;hTDP1 cells with camptothecin (screen for TDP1 inhibitors) | Potency, µM (highest dose often 46.2 µM), without a hit: top-dose activity change, negative = growth inhibition, actives largely listed as inhibitors | 420,000 compounds, 12% hits | chicken DT40 Tdp1-/-;hTDP1 cells + 20 nM CPT, ATP luminescence, 48 h | AID 686979; note: potency is the fitted concentration of half-maximal effect; nearly all actives have a fitted effect of over 55% in size
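Chicken DT40 Tdp1-/- cells complemented with human TDP1, 400 cells/well, exposed to compounds plus 20 nM camptothecin for at least 48 h at 37 C; viability read as ATP content by CellTiter-Glo luminescence.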
An asterisk follows results filed as active; ? = inconclusive; nt = no result shown. Unless noted, calls come from the whole dose curve; as a rule, active = well fitted curve in the direction sought with a large enough effect; inconclusive = small, poorly fitted or top-dose-only effect, or another doubt; inactive = no such curve, though single readings can be large; an effect the other way counts as inactive or inconclusive. Unless noted, % is set by controls: 0 for no effect and ±100 for the full control effect.

SMILES	HT1080-NT tox	DT40 TDP1 no CPT	IL1B secr inh	HT1080 IDH1KD tx	ELG1 repair inh	TDP1 cell CPT
Cc1cccc(S(=O)(=O)NC(=O)C2(C)CCN2C(=O)Cc2ccc(C(C)(C)C)cc2)c1 (stereo unspecified)	9%	-6%	28	24%	nt	-18%
Cc1cccc(CN2CCN(C3CCCC3)C(CCO)C2)n1 (stereo unspecified)	6%	-1%	-4	10%	?	-1%
COc1ccc(NC(C)C(=O)N/N=C/c2ccccc2OCc2ccc(Br)cc2)cc1 (stereo unspecified)	-3%	22µM*	-12	0%	?	?
O=C(NCCn1cc(SCc2ccccc2)c2ccccc21)c1c(F)cccc1F	-18%	23µM*	?	?	?	?
CC(=O)/C(N=Nc1nc2c([nH]1)c(=O)n(C)c(=O)n2C)=C(\C)O	18%	6%	-18	14%	?	20%
CC(C)CN1CCC1(C)C(=O)Nc1cc(-c2ccccc2)nn1C (stereo unspecified)	6%	?	-8	21%	nt	?
Cc1ccc(Cl)cc1NC(=O)c1cc2ccccc2cc1O	4.1µM*	2.9µM*	-90*	?	12%	2.6µM*
COc1ccc(CN2C(=O)COc3ccccc32)cc1	0%	-20%	22	2%	8%	-1%
Cc1c(C(=O)N(Cc2ccc(F)cc2)C2CCS(=O)(=O)C2)oc2ccccc12 (stereo unspecified)	4%	-28%	?	-2%	-19%	?
Cc1ccc(S(=O)(=O)N2CCOCC2)cc1C(=O)NCCN1C(=O)S/C(=C\c2ccccc2Cl)C1=O	2%	?	?	3%	21µM*	?
COc1cccc(NC(=O)N(Cc2cn(C)c3ccccc23)C2CCCCC2)c1	nt	7.3µM*	nt	nt	nt	4.1µM*
Cc1cccc(OCc2nnc(SCC(=O)N(C)C3CCCCC3)o2)c1	-6%	?	-2	2%	1%	18µM*
Cn1c(=O)c2c(ncn2CC(=O)N2CCCc3ccccc32)n(C)c1=O	7%	-4%	-11	6%	2%	-9%
C[n+]1ccccc1/C=C/c1ccc2ncccc2c1	1%	1%	-9	1%	0%	5%
Cc1csc2nc(COc3ccccc3NC(=O)c3ccco3)cc(=O)n12	nt	?	nt	nt	nt	9%
O=C(CSc1nnc2ccc3ccccc3n12)c1ccc(F)cc1	nt	16µM*	nt	nt	nt	?
COc1ccccc1NC(=O)c1ccccc1NS(C)(=O)=O	8%	15µM*	0	17%	5%	?
CCC(=O)OCC(=O)C1(OC(=O)CC)C(C)CC2C3C(Cl)CC4=CC(=O)C=C[C@@]4(C)C3C(O)C[C@@]21C (stereo partly specified)	nt	-1%	nt	nt	nt	-11%
CSc1nc2nc3c(cc2c(=O)n1-c1ccccc1C)CCCC3	-13%	7.3µM*	7	-2%	?	7.3µM*
Cc1ccc(CNc2nnc(C)c3nnn(Cc4ccc(F)cc4)c23)cc1	nt	2%	nt	nt	nt	?
COc1ccc(C(=O)c2sc(Nc3ccccc3)nc2N)cc1	-16%	?	-77*	-18%	?	?
O=c1c2cc(NC(=S)NC3CCCCC3)ccc2nc2n1CCCCC2	-16%	?	?	-13%	?	18µM*
CCCCC(=O)Nc1ccc(C(=O)OCc2cc(=O)n3ccsc3n2)cc1	nt	16µM*	nt	nt	nt	?
COC(=O)c1ccc2nc(-c3cccc(Cl)c3)c(Cc3cccc(Cl)c3)n2c1	5%	?	6	-2%	nt	4.6µM*
CCOC(=O)[C@@H]1CCN(Cc2ccccc2)C[C@H]1c1ccccc1	-5%	23µM*	-9	-16%	15%	?
SMILES	HT1080-NT tox	DT40 TDP1 no CPT	IL1B secr inh	HT1080 IDH1KD tx	ELG1 repair inh	TDP1 cell CPT
O=C(CC(c1cccs1)N1Cc2ccccc2C1=O)Nc1ccccc1F (stereo unspecified)	nt	21µM*	nt	nt	nt	?
Cc1ccc(NS(=O)(=O)c2ccccc2Cl)c2c1CC(C)(C)O2	-9%	14µM*	3	1%	-8%	20µM*
O=c1c2ccccc2nc(CSc2nnnn2-c2ccccc2)n1-c1ccccc1Cl	-23%	?	-3	?	-3%	?
Cn1cc(S(=O)(=O)N2CCOCC2)cc1C(=O)Nc1cccc(Cl)c1	17%	-5%	-13	-7%	0%	1%
CC(C)C[C@H]1CN([C@@H](CC(C)C)CN2CCC[C@H]2CN2C(=O)C(=O)NC[C@@H]2Cc2ccc(O)cc2)C(=O)C(=O)N1CCc1ccccc1	-21%	?	?	-6%	nt	?
O=C(CCC1CCCC1)NCCS(=O)(=O)N1CCN(c2ccccc2F)CC1	-9%	15µM*	15	-13%	-3%	?
COc1ccc(OC)c(NC(=O)N2c3ccccc3Sc3ccccc32)c1	nt	?	nt	nt	nt	18µM*
COC(=O)c1c(C(=O)OC)c(-c2ccc(Cl)c(Cl)c2)n2c1CCC2	-11%	?	-25	-5%	?	21µM*
CC(=O)NC(CC(=O)NNC(=O)c1cc2ccccc2cc1O)c1ccccc1 (stereo unspecified)	?	?	65	?	7%	?
COC(=O)CSc1cc(C)nc2ccc(OC)cc12	19%	-11%	22	4%	-14%	-4%
COCCNc1nc(-c2ccoc2)nc2ccccc12	nt	-20%	nt	nt	nt	?
CC1CCc2nc(/C(C#N)=C/c3ccncc3)sc2C1 (stereo unspecified)	6%	?	-13	-1%	?	18µM*
CCOC(=O)C1=C(c2ccccc2)NC(=O)NC1c1cc(OC)c(O)c([N+](=O)[O-])c1 (stereo unspecified)	10%	?	-3	10%	?	-22%
